About 14,000 (4.5%) of roughly 310,000 compounds showed an effect of 50% or more. The effect is printed as a negative number. The list comes from a sample in which strong results are over-represented; it also holds similar structures and randomly drawn compounds.
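Note: peak tail current of the secondary pulse compared with the same well before compound.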

The target of the assay is human ether-à-go-go-related gene (hERG) potassium channel (human, UniProt Q12809). Put plainly: primary screen, population patch clamp on CHO cells stably expressing hERG; higher = less effect of the substance.
Sequence of human ether-à-go-go-related gene (hERG) potassium channel (Q12809 whole entry, looked up): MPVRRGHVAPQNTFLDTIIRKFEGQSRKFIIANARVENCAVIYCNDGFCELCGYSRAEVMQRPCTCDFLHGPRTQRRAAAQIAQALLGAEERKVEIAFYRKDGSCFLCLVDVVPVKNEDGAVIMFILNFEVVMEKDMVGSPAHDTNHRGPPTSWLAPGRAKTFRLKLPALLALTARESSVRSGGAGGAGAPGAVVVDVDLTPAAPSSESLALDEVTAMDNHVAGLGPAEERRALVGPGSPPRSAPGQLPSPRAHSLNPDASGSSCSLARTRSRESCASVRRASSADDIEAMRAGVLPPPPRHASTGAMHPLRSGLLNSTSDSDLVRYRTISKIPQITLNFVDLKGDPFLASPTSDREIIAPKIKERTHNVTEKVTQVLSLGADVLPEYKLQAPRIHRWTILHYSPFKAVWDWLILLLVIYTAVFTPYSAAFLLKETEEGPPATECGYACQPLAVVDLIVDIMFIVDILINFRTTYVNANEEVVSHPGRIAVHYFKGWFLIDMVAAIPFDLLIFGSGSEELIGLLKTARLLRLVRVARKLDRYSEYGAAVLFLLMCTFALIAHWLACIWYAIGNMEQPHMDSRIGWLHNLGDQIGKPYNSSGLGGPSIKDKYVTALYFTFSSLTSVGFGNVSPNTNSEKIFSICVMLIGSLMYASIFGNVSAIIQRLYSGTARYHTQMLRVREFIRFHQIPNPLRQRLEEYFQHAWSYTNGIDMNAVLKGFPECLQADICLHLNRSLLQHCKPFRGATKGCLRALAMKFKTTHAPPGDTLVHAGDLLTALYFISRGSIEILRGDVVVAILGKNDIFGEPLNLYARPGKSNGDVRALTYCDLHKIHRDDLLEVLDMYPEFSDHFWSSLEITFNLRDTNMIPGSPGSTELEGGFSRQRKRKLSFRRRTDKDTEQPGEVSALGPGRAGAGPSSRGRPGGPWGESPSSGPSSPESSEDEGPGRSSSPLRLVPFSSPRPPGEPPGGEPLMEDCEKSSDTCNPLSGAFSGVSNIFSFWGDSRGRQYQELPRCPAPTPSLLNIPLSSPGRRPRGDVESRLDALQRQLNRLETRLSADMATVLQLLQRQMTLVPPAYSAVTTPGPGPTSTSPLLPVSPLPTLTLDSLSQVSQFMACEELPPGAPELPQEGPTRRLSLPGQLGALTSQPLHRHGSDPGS
As to `Cc1ccccc1NC(=S)N(CCN1CCCCCC1)Cc1cccs1`, the “hERG current change (%, negative = inhibition) at 10uM” value turned out to be -39.5%. As to `CC(C)Cn1c(/C=C/c2ccccc2)nc2ccccc21`, the “hERG current change (%, negative = inhibition) at 10uM” value is -42.2%. Then `COc1ccc(CN2CCn3ncc(C(=O)Nc4cccc(C)c4)c3C2=O)cc1`, with 6.5%; and `Cc1c(CC(=O)O)c(=O)oc2cc(OCc3nn[nH]n3)ccc12`, with -0.585%; and `CSCCC(NS(=O)(=O)c1ccccc1)C(=O)OCc1nc2ccsc2c(=O)[nH]1` (centres unmarked), with 2.87%. Under `COCC1CCN(C(=O)c2cc(COc3cncc(Cl)c3)on2)C1` (centres unmarked) stands 5.09%; under `COc1ccc(-n2cc(CNC3CCN(C)CC3)c(-c3cccc(F)c3)n2)cc1`, -77.5%.

`Nc1nnc(SCC(=O)NNC(=O)c2ccc(Cl)cc2)s1`: the “hERG current change (%, negative = inhibition) at 10uM” value is recorded as -0.0303%. Take `CCN1C(=O)c2ccccc2Sc2ccc(C(=O)NCCC(C)C)cc21`: the “hERG current change (%, negative = inhibition) at 10uM” value is -7.94%. Regarding `CC(C)c1ccc(S(=O)(=O)N2CCN(CC(=O)Nc3ccc(Cl)cc3F)CC2)cc1`, the “hERG current change (%, negative = inhibition) at 10uM” value was -15.9%.

Consider `CC(=O)c1cccc(CN2CCCC(CCC(=O)NCc3ccc(F)c(F)c3)C2)c1` (centres unmarked), for which the “hERG current change (%, negative = inhibition) at 10uM” value was -74.7%. Under `O=C(c1ccc(F)cc1)N1C2CCC1CC(O)(c1ccc(F)cc1)C2` (centres unmarked) stands -20.6%. With `Cc1cc(C)nc(N2CCC(C(=O)Nc3ccc4c(c3)CCC4)CC2)n1`, the “hERG current change (%, negative = inhibition) at 10uM” value is 17.3%. Under `O=[N+]([O-])c1cc(Cl)c(O)c(-[n+]2c(-c3ccccc3)cc(-c3ccccc3)cc2-c2ccccc2)c1.[O-][Cl+3]([O-])([O-])[O-]` stands -38.7%. As to `O=C(NCCCN1CCCC1)c1ccc(CS(=O)(=O)c2ccc(Cl)cc2)o1`, the “hERG current change (%, negative = inhibition) at 10uM” value is -6.15%.

In the case of `O=C(O)C(=O)O.OC(COC(c1ccc(F)cc1)c1ccc(F)cc1)CN1CCCC(C(F)(F)F)C1` (centres unmarked), the “hERG current change (%, negative = inhibition) at 10uM” value amounted to 10.8%. In the case of `CCOC(=O)C1(Cc2cccc(OC)c2)CCN(Cc2ccc3c(c2)OCCO3)CC1`, the “hERG current change (%, negative = inhibition) at 10uM” value is -38%. Then `CCOc1cccc(OCCOCCOc2ccccc2C(C)=O)c1`, with -7.23%; and `CCOC(=O)N1CCN(C(=O)/C=C/c2ccc(C(C)(C)C)cc2)CC1`, with -26.1%; and `CC(CC(=O)NC1CCCCC1)S(=O)(=O)c1ccc2c(c1)NC(=O)CO2` (centres unmarked), with 5.72%.

With `OCC(Br)CBr` (centres unmarked), the “hERG current change (%, negative = inhibition) at 10uM” value was 23%. Under `CN1CCN(C2=Cc3ccccc3Sc3cc(F)ccc32)CC1.O=C(O)/C=C\C(=O)O` stands -62.8%. Turning to `CCCCc1ccc(-c2nc(N)n[nH]2)cc1`, the “hERG current change (%, negative = inhibition) at 10uM” value is listed as 6.27%.

As for `Cc1cc(Cl)ccc1OCc1n[nH]c(=S)n1C1CCCCC1`, the “hERG current change (%, negative = inhibition) at 10uM” value is 21.1%. Under `CC(Nc1ccccc1)c1cccnc1` (centres unmarked) stands -49.1%; under `COc1ccc(-c2[nH]ncc2CN2CCC(OCc3ccccn3)CC2)c(F)c1`, -31.1%; under `O=C(NCc1ccccc1)C1CCCN(c2cnccn2)C1` (centres unmarked), -28.9%. Under `COc1ccc(-n2nc(C(=O)NCC(=O)NCc3ccc(F)cc3)c3ccccc3c2=O)cc1` stands -12.1%; under `CCOC(=O)C1(CCOc2ccccc2)CCN(Cc2cccc3c2OCO3)CC1`, -64.6%. Regarding `O=C(O)CCCNC(=O)Cc1ccccc1`, the “hERG current change (%, negative = inhibition) at 10uM” value was 5.08%. Under `COc1ccc(C(=O)OCCN2CCN(C3=NS(=O)(=O)c4ccccc43)CC2)cc1OC` stands -32.9%; under `CCOC(=O)C(=O)N=Nc1c(O)n(C)c2ccccc12`, 18.9%; under `OCCC1CN(Cc2nc3ccccc3s2)CCN1C1CCCCC1` (centres unmarked), -60%. Under `CCOC(=O)N1CCN(Cc2nc(N)nc(Nc3ccc(OCC)cc3)n2)CC1` stands -67.6%. Under `O=C(CCCCCN1C(=O)c2cccc3cccc(c23)C1=O)NCCCO` stands -1.71%. Take `COc1ccc2[nH]c(C)c(CCNC(=S)Nc3cccc(C)c3C)c2c1`: the “hERG current change (%, negative = inhibition) at 10uM” value turned out to be 15.9%.

Regarding `CCC1CCCCN1C(=O)c1cc(COc2ccc3ncccc3c2)on1` (centres unmarked), the “hERG current change (%, negative = inhibition) at 10uM” value is reported as 0.129%. Then `COc1ccc(C2CC(c3cccs3)=NN2C(=O)CSc2nc(=O)n3ccc(C)cc3n2)cc1` (centres unmarked), with -65.4%; and `O=C(CCc1ccccc1)Nc1ccccc1`, with -2.56%; and `CCn1c(=O)n(CC(=O)NCc2ccccc2OC)c(=O)c2ccccc21`, with 8.2%. Take `CC1(OC(=O)CCc2ccccc2)C(=O)C=C2C=C(c3ccc(C#N)cc3)N(CCc3ccccn3)C=C2C1=O` (centres unmarked): the “hERG current change (%, negative = inhibition) at 10uM” value is on record as -51.8%. In the case of `O=C(NCc1ccco1)C1CC(=O)N(c2ccc(Cl)cc2)C1` (centres unmarked), the “hERG current change (%, negative = inhibition) at 10uM” value was -6.16%.

For the molecule `O=C(NCc1cccnc1)Nc1ccc(Cl)c(Cl)c1`, the “hERG current change (%, negative = inhibition) at 10uM” value is -0.174%. Then `Cn1c(=O)c2c(nc(N/N=C/c3cccnc3)n2Cc2ccc(F)cc2)n(C)c1=O`, with -16.8%; and `CCCCc1cc(=O)oc2cc(C)cc(OCC(=O)NCc3ccccn3)c12`, with -56.4%. Under `O=c1cc(N2CCCCC2)c(-c2ccccc2)nn1Cc1cccc(Cl)c1` stands 0.996%; under `COc1ccc(NS(=O)(=O)c2cn(C)cn2)cc1`, 11.9%. Under `CCCNC(=O)NC(C)C12CC3CC(CC(C3)C1)C2` (centres unmarked) stands -12.6%. With `CC(C)C(NC(=O)C1CCCCC1)C(=O)Nc1ccc2c(c1)OCCO2` (centres unmarked), the “hERG current change (%, negative = inhibition) at 10uM” value is -1.07%. Then `COc1ccccc1OCC(=O)N1CCC2(CC1)CC(=O)c1ccccc1O2`, with -40.2%. Consider `C[C@H](NC(=O)N1C[C@H]2C[C@@H](C1)c1cccc(=O)n1C2)C(=O)Nc1cccc(F)c1`, for which the “hERG current change (%, negative = inhibition) at 10uM” value is on record as 2.4%. Consider `NC(=O)c1ccc(NC(=O)CCN2C(=O)c3ccccc3C2=O)cc1`, for which the “hERG current change (%, negative = inhibition) at 10uM” value is 16%. Then `Br.Oc1ccc(C2CNCCc3c2cc(O)c(O)c3Cl)cc1` (centres unmarked), with -3.12%. Then `CCOc1cc(CNCCO)ccc1OCC(=O)NC(C)(C)C.Cl`, with 15.7%. Then `Cc1ccccc1C(=O)N1CCC(C(=O)Nc2ccccn2)CC1`, with 11.9%; and `CCOC(=O)C1=C(CN2CCN(C(=O)c3ccco3)CC2)NC(=O)NC1c1ccc(C)cc1` (centres unmarked), with -63.2%. Turning to `O=c1[nH]c(SCc2ccc(Cl)cc2)nc2ccccc12`, the “hERG current change (%, negative = inhibition) at 10uM” value is on record as 3.49%. Under `COc1ccc2[nH]c3c(=O)n(CCc4ccccc4)cnc3c2c1` stands -6.62%; under `Cc1ccc2[nH]c3c(c2c1)CN(C(=O)CN1CCN(Cc2ccc4c(c2)OCO4)CC1)CC3`, -54.8%; under `c1cncc(CNc2ncnc3ccc(-c4ccoc4)cc23)c1`, -71.4%. Under `O=c1c2[nH]c3ccc(F)cc3c2ncn1CCN1CCN(Cc2ccccc2)CC1` stands -63.2%; under `O=C(C[n+]1cccc(C(=O)Nc2ccccc2)c1)c1ccc([N+](=O)[O-])cc1.[Br-]`, -73.1%. Under `Cc1ccc(S(=O)(=O)CCNC(=O)Cc2ccccc2)cc1` stands 26.9%; under `Cc1ccc(N2CC(C(=O)NCc3ccccn3)CC2=O)cc1` (centres unmarked), 5.36%; under `O=C(NCc1cccs1)c1cnc(Cl)c(Cl)c1`, 11.7%. For the molecule `COC(=O)NCC(c1ccco1)N1CCN(c2ccc(F)cc2)CC1` (centres unmarked), the “hERG current change (%, negative = inhibition) at 10uM” value came out at -1.75%. Then `CC(C(=O)NCCCc1ccccc1)n1cccc1C(=O)c1ccccc1` (centres unmarked), with -5.48%; and `Cc1sc2nc(CN3CCOCC3)nc(Oc3ccc(NC(=O)c4ccco4)cc3)c2c1C`, with -38.9%. Then `O=C(CSc1nc(NS(=O)(=O)c2ccccc2)cc(=O)[nH]1)Nc1ccccc1C(F)(F)F`, with 9.04%; and `Cc1nn(CC(=O)N2CCN(Cc3ccccc3)CC2)c(=O)c2ccccc12`, with -2.85%; and `Cc1cccc(Nc2nc(N)nc(CC(=O)CSc3ccc(Cl)cc3)n2)c1`, with 4.27%. As to `Fc1ccccc1C1c2[nH]c3ccccc3c2CCN1CCCn1cccn1` (centres unmarked), the “hERG current change (%, negative = inhibition) at 10uM” value is recorded as -46.4%. On to `Cc1ccc(S(=O)(=O)NCC2CCC(C(=O)NCc3ccc4c(c3)OCO4)CC2)cc1` (centres unmarked), for which the “hERG current change (%, negative = inhibition) at 10uM” value is recorded as -0.473%. Under `CCNC(=O)CC1C(=O)N(c2cccc(OC)c2)C(=O)N1CCOC` (centres unmarked) stands 8.39%; under `O=c1c2ccccc2nnn1-c1ccc(Br)cc1`, 12%. Under `CCOCCCNC(=S)N1C2CCC1CC(NC(=O)NC13CC4CC(CC(C4)C1)C3)C2` (centres unmarked) stands -8.16%. With `Cl.O=C(CCN1CCCCCC1)Nc1cccc(F)c1`, the “hERG current change (%, negative = inhibition) at 10uM” value is listed as -23.6%. Under `CCOC(=O)C1CCN(C(=O)CNC(=O)c2nn(-c3ccc(OC)c(OC)c3)c(=O)c3ccccc23)CC1` stands -2.02%. Take `O=C(C1COc2ccccc2O1)N1CCN(c2nc3c(F)cc(F)cc3s2)CC1` (centres unmarked): the “hERG current change (%, negative = inhibition) at 10uM” value is recorded as -16.6%.

`COc1ccc(N)c2c1C(=O)c1ccccc1C2=O`: the “hERG current change (%, negative = inhibition) at 10uM” value is -10.4%. Then `Cc1c(N=C/C=C2\N(C)c3ccccc3C2(C)C)c(=O)n(-c2ccccc2)n1C`, with -53.7%; and `CCC(C)NS(=O)(=O)c1ccc(OCC(=O)Nc2ccc(F)cc2F)cc1` (centres unmarked), with -2.06%; and `Cc1cccc(C(=O)NCC(=O)N2CC=C(c3ccccc3)CC2)c1`, with -40.9%. Consider `Cc1cccc(Nc2c3c(nc4ccccc24)CCC3)c1.Cl`, for which the “hERG current change (%, negative = inhibition) at 10uM” value was -71.5%. Then `COc1cccc(-c2nc(NCC3CCCO3)c3ccccc3n2)c1O` (centres unmarked), with -21.2%. Then `CCOc1ccc(C2CC(c3cccc(OC)c3)Nc3nc(N)nn32)cc1` (centres unmarked), with -26%; and `COc1cccc(N2CCN(S(=O)(=O)c3cccc4nsnc34)CC2)c1`, with -10.6%; and `O=C(CCC(F)(F)F)N1CCCC(CO)(CCc2ccccc2)C1` (centres unmarked), with -13.5%. Then `OCC1(CCc2ccccc2)CCCN(C/C=C/c2ccccc2)C1` (centres unmarked), with -73.5%.

The record behind these values is publication PMC4336329 (PLoS ONE, 2015).
